697 NFkB inh: inhibitors of the PMA/ionomycin-induced NF-kB reporter in 697 B cells | 697 B-cell NF-kB luciferase reporter, 16 h | inhibition, % at 4 µM | 0.33% of 330,000 active; in the data active = inhibition above about 35%
aSyn 5UTR inh: 5' untranslated region of α-synuclein, MLPCN primary screen; alpha-synuclein 5'UTR reporter, inhibitor activity; inhibition, % (tested at 7.5 µM); 0.82% of 300,000 active; in the data active = inhibition above about 60%;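 note: H4 neuroglioblastoma cells stably carrying SNCA 5'UTR luciferase fusion; 0% = DMSO wells and 100% = positive control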
Gli-Sufu antag: Gli-Sufu pathway antagonism; Sufu-KO-LIGHT fibroblasts, Gli luciferase reporter luminescence; inhibition, % at 5 µM; AID 588413; 0.74% of 340,000 active;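 active = inhibition above about 55%, limit read from the data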;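 note: 0% = DMSO-treated cells and 100% = wells with medium but no cells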
Mdm2 MdmX PPI: disrupts the human Mdm2-MdmX interaction | O15151+Q00987 | SaOS-2 split-luciferase Mdm2/MdmX complementation, luminescence | 3% of 330,000 active | inhibition, % at 8 µM;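 active = inhibition of at least 50% at 8 µM in the primary screen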
Target sequence (O15151 whole entry, looked up): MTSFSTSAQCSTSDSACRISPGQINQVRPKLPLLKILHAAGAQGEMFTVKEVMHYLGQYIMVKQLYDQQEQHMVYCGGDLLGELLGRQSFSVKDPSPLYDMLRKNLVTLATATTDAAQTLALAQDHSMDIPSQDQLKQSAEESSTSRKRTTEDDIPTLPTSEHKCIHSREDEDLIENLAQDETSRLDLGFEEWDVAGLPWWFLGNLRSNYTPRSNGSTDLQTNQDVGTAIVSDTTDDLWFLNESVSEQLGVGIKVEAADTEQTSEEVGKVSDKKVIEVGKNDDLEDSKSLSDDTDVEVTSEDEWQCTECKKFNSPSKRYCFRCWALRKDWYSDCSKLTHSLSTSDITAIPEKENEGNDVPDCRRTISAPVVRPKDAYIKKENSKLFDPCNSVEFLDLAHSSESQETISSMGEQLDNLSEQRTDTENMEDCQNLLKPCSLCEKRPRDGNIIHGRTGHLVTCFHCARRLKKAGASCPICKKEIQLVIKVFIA
Target sequence (Q00987 whole entry, looked up): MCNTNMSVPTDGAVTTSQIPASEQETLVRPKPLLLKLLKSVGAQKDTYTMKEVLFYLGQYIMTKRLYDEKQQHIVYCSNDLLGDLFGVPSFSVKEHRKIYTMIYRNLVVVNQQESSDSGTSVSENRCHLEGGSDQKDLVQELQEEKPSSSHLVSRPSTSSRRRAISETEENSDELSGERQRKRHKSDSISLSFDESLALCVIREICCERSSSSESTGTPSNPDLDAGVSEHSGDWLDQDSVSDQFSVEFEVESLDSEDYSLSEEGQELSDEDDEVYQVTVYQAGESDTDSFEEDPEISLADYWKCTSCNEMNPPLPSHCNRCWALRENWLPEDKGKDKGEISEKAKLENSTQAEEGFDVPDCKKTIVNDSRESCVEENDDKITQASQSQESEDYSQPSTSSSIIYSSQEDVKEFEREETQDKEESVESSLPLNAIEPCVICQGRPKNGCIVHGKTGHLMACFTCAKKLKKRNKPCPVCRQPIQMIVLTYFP
KLF5 inh: suppresses KLF5 promoter-driven expression; DLD-1 KLF5 promoter-luciferase reporter, luminescence; inhibition, % at 5 µM; 0.23% of 290,000 active;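 active = inhibition above a per-plate limit of that plate's mean compound inhibition plus 3 SD, cut at about 60% in these data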;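 note: 0% = DMSO wells and 100% = LY294002 at 200 µM; higher means less KLF5 promoter-driven luciferase light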
Jurkat NFkB inh: inhibitors of the PMA/ionomycin-induced NF-kB reporter in Jurkat cells; PMA/ionomycin-induced NF-kB luciferase reporter, luminescence; inhibition, % at 4 µM; 0.53% of 330,000 active; in the data active = inhibition above about 50%
Mdm2 MdmX conf: human Mdm2/MdmX binding inhibition, confirmed; shares compounds with Mdm2 MdmX PPI; luminescent assay; inhibition, % at 8 µM; 55% of 10,000 active; AID 489028; in the data active = inhibition above about 40%
FLuc counter: counter-screen for Mdm2/MdmX inhibitors: full-length luciferase; SaOS-2 full-length luciferase counterscreen, luminescence; 77% of 6,200 active; AID 504607; shares compounds with Mdm2 MdmX PPI; inhibition, % at 8 µM;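 active = mean inhibition at 8 µM reaching about 37%, which flags the compound as non-specific, limit read from the data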;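 note: p53-null SaOS-2 cells with luciferase driven by a doxycycline-inducible promoter; compound on cells about two nights before reading with doxycycline added after day one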
* = called active by the depositor. Shown are actives, neighbours in structure and some others; about 4.1% of the full set was active somewhere.

`O=C(/C=C/c1cn(CC(O)CN2CCCCC2)c2ccccc12)c1ccccc1` (stereo not given) gave aSyn 5UTR inh -11, Gli-Sufu antag -17 and KLF5 inh -19.
Screening O=C(Cn1c(=O)oc2cc(S(=O)(=O)N3CCCCC3)ccc21)N1CCc2ccccc21 returned 697 NFkB inh -1, aSyn 5UTR inh 16, Gli-Sufu antag 15, Mdm2 MdmX PPI 59*, KLF5 inh -13, Jurkat NFkB inh -16 and Mdm2 MdmX conf 0.
`COc1cccc(NC(=O)CN(C)C(=O)c2ccc(OCC3CCCO3)cc2)c1` (stereo not given) gave 697 NFkB inh 3, Gli-Sufu antag -6, Mdm2 MdmX PPI 11 and Jurkat NFkB inh -16.
`CCSc1nsc(NC(=O)Nc2cccc(F)c2)n1` gave 697 NFkB inh -48, aSyn 5UTR inh 36, Gli-Sufu antag 42, Mdm2 MdmX PPI 94*, KLF5 inh -14, Jurkat NFkB inh 1, Mdm2 MdmX conf 88* and FLuc counter 26.
Screening COc1ccc(CCNC(=O)COC(=O)C2CC2)cc1OC returned 697 NFkB inh -5, Gli-Sufu antag 7, Mdm2 MdmX PPI -2 and Jurkat NFkB inh -10.
`Cc1nnc(SCc2nnc(-c3cccs3)o2)n1Cc1ccccc1` gave 697 NFkB inh -19, aSyn 5UTR inh 12, Gli-Sufu antag -4, Mdm2 MdmX PPI 21, KLF5 inh 11 and Jurkat NFkB inh -1.
`O=c1[nH]c2ccc([N+](=O)[O-])cc2nc1/C=C(\O)c1ccccc1` gave 697 NFkB inh -4, aSyn 5UTR inh -38, Gli-Sufu antag -14, Mdm2 MdmX PPI 81*, KLF5 inh -3, Jurkat NFkB inh -24 and Mdm2 MdmX conf -8.
CCOc1cc([N+](=O)[O-])cc(/C=N/NC(=O)c2c(-c3ccccc3)noc2C)c1O was read as 697 NFkB inh 14, aSyn 5UTR inh -23, Gli-Sufu antag 4, Mdm2 MdmX PPI 57*, KLF5 inh -7, Jurkat NFkB inh 1 and Mdm2 MdmX conf 21.
Screening CCCNC(=O)c1ccc2c(c1)nc(C)n2-c1cccc(Cl)c1 returned 697 NFkB inh 15, aSyn 5UTR inh -39, Gli-Sufu antag 15, Mdm2 MdmX PPI -15, KLF5 inh -23 and Jurkat NFkB inh -14.
For c1ccc2c(c1)COC(CNC1CCCCC1)OC2 the results were 697 NFkB inh 7, aSyn 5UTR inh 11, Gli-Sufu antag -11, Mdm2 MdmX PPI -22, KLF5 inh -16 and Jurkat NFkB inh -1.
For COc1cc(C(=O)Oc2c(CN3CCOCC3)cc(Cl)c3cccnc23)cc(OC)c1OC the results were 697 NFkB inh -3, aSyn 5UTR inh 78*, Gli-Sufu antag 44, Mdm2 MdmX PPI 65*, KLF5 inh 0, Jurkat NFkB inh 12, Mdm2 MdmX conf 46* and FLuc counter 39*.
For C=CCOC(=O)C1=C(C)NC(=O)NC1c1ccc(O)cc1 (stereo not given) the results were 697 NFkB inh -1, aSyn 5UTR inh 7, Gli-Sufu antag -22, Mdm2 MdmX PPI 2, KLF5 inh -32 and Jurkat NFkB inh 1.
`COc1ccc(NC(=O)Cn2nnc(C(=O)Nc3ccc(F)c(Cl)c3)c2N)cc1` gave 697 NFkB inh -2, aSyn 5UTR inh 7, Gli-Sufu antag 1, Mdm2 MdmX PPI 59*, KLF5 inh 4, Jurkat NFkB inh 9, Mdm2 MdmX conf 34 and FLuc counter 83*.
Cc1cc2oc(=O)c(CC(=O)NCCCN(C)C)c(C)c2c2occ(C(C)(C)C)c12 was read as 697 NFkB inh -43, aSyn 5UTR inh inconclusive, Gli-Sufu antag 30, Mdm2 MdmX PPI 94*, KLF5 inh -69, Jurkat NFkB inh -3, Mdm2 MdmX conf 76* and FLuc counter 41*.
For O=C(O)c1ccc(NS(=O)(=O)c2cccc(C(=O)Nc3cccc(C(=O)O)c3)c2)cc1 the results were 697 NFkB inh 0, aSyn 5UTR inh -11, Gli-Sufu antag 0, Mdm2 MdmX PPI 13, KLF5 inh -42 and Jurkat NFkB inh -5.
O=C1C(N2CCOCC2)=C(n2nnc3ccccc32)C(=O)c2ccccc21 was read as 697 NFkB inh 2, aSyn 5UTR inh inconclusive, Gli-Sufu antag -13, Mdm2 MdmX PPI 73*, KLF5 inh 0, Jurkat NFkB inh 43 and Mdm2 MdmX conf 33.
Screening COc1cc(C(=O)Nc2cccc(S(=O)(=O)NCc3ccco3)c2)cc(OC)c1OC returned 697 NFkB inh 21, Gli-Sufu antag 18, Mdm2 MdmX PPI 69*, Jurkat NFkB inh -7, Mdm2 MdmX conf 40 and FLuc counter 98*.
Screening COC(=O)C1=CN(c2cc(C)cc(C)c2)C=C(C(=O)OC)C1c1cccc(F)c1 returned 697 NFkB inh 9, aSyn 5UTR inh 28, Gli-Sufu antag 9, Mdm2 MdmX PPI 53*, KLF5 inh -15, Jurkat NFkB inh 10, Mdm2 MdmX conf 37 and FLuc counter 106*.
Screening Cc1ccc(-n2nc3c(N4CCC(C(=O)NCCc5ccccc5C)CC4)nnc(C)c3c2C)cc1 returned 697 NFkB inh 3, aSyn 5UTR inh 72*, Gli-Sufu antag 32, Mdm2 MdmX PPI 98*, KLF5 inh -2, Jurkat NFkB inh 39, Mdm2 MdmX conf 43* and FLuc counter 53*.
Screening COc1ccc(OC)c(S(=O)(=O)N2CCCC(C(=O)NCCN3CCOCC3)C2)c1 (stereo not given) returned 697 NFkB inh -4, aSyn 5UTR inh -14, Gli-Sufu antag 2, Mdm2 MdmX PPI 24, KLF5 inh -7 and Jurkat NFkB inh 6.
O=[N+]([O-])c1ccc(N=Nc2c(O)[nH]c3ccc(F)cc23)cc1 was read as 697 NFkB inh -83, aSyn 5UTR inh -82, Gli-Sufu antag -47, Mdm2 MdmX PPI 54*, KLF5 inh -108, Jurkat NFkB inh -97 and Mdm2 MdmX conf -44.
Screening COc1ccc(C[C@H]2CN3C(=NC[C@@H]3Cc3ccccc3)N2C[C@H](C)NC(=O)CCC2CCCCC2)cc1 returned 697 NFkB inh 9, aSyn 5UTR inh -21, Mdm2 MdmX PPI 68*, Jurkat NFkB inh 35, Mdm2 MdmX conf 48* and FLuc counter 72*.
Screening Cc1cc(C(N)=O)nn1-c1c(Cl)cc(Cl)cc1Cl returned 697 NFkB inh 4, aSyn 5UTR inh 8, Gli-Sufu antag 8, Mdm2 MdmX PPI -1, KLF5 inh -10 and Jurkat NFkB inh 0.
For COc1ccccc1-c1cc(C(F)(F)F)nc(S(=O)(=O)CCCC(=O)NCc2ccc(F)cc2)n1 the results were 697 NFkB inh -23, aSyn 5UTR inh -20, Gli-Sufu antag -7, Mdm2 MdmX PPI 99*, KLF5 inh -23, Jurkat NFkB inh -13, Mdm2 MdmX conf 90* and FLuc counter 51*.
CCSc1nc2ccccc2n1CC(N)=O was read as 697 NFkB inh 11, aSyn 5UTR inh 29, Gli-Sufu antag -1, Mdm2 MdmX PPI 19, KLF5 inh -4 and Jurkat NFkB inh -6.

High-throughput results deposited in PubChem BioAssay by several laboratories.
